Our source for the B-score values is PubChem BioAssay AID588676 (Johns Hopkins Ion Channel Center, 2011).

The campaign covered roughly 310,000 compounds. About 3,900 (1.3%) were called active.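 How the source made its calls: active means calcium-response B-score plate-corrected more than 3 library SD below zero, starting fluorescence within 5 deviations, no agonist response on first addition; inactive means the rest.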 Only a selection was taken, and actives are over-represented in it overall.

Chain of Mas-related G-protein coupled receptor member X1 (Homo sapiens) (Q96LB2 whole entry, looked up): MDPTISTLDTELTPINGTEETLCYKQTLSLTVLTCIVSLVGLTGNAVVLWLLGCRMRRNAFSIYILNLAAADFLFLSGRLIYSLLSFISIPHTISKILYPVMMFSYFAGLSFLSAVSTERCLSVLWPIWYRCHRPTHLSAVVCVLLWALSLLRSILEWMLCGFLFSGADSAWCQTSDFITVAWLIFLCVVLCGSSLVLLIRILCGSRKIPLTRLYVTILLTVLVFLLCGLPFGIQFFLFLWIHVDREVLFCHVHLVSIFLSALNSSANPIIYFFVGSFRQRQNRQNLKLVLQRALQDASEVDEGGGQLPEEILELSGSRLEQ

This test concerns the target Mas-related G-protein coupled receptor member X1 (Homo sapiens) (UniProt Q96LB2). The test is described as follows: antagonists of human MrgX1 receptor, primary screen, HEK293 cells, Fluo-4 calcium flux (AID 588676).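 On B-score: peak minus trough fluorescence over baseline after final BAM8-22 challenge near maximal dose.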 Conditions: Fluo-4, BAM8-22 antagonism, at 10 µM; hits give low values.
For the compound `C/C(=N\NC(=O)Cc1ccc(Br)cc1)c1cccnc1`, the B-score entry was “inactive”.
The result for `COc1ccc(C(C)NC(=S)NC2CCCCC2)cc1OC` (stereo not drawn) reads “inactive”; that for `O=C(NC1CCN(Cc2ccccc2)CC1)c1cc(Br)c(Br)[nH]1`, “inactive”.
With `COCCNC(=O)Nc1ccc2nc(-c3ccco3)c(-c3ccco3)nc2c1`, the B-score was -6.82 (active).
Regarding `COC(=O)C1=C(C(=O)OC)C2(OC1c1ccc(Br)cc1)C(=O)c1ccccc1C2=O` (stereo not drawn), the B-score entry was “inactive”.
The result for `O=C(CCCN1C(=O)c2ccccc2C1=O)Oc1ccc(Cl)cc1` reads “inactive”; that for `CN(C)CCNC(=O)Cc1ccc([N+](=O)[O-])cc1`, -6.37 (active).
The result for `Cc1cc(N2C(=O)C(O)=C(C(=O)c3ccc(C)o3)C2c2ccc(OCc3ccccc3)cc2)no1` (stereo not drawn) reads “inactive”.
Under `NS(=O)(=O)c1ccccc1NC(=O)c1c(O)c2ccccc2[nH]c1=O` stands “inactive”.
On to `Cc1nn(C)c(C)c1Sc1ccccc1N`, for which the B-score result was “inactive”.
Turning to `COc1cccc(-c2cccc(NC(=O)C3CCN(C4CCC4)CC3)c2)c1`, the B-score entry is “inactive”.
Under `O=C(Cn1cc(C(=O)C2CC2)c2ccccc21)Nc1ccccc1Cl` stands “inactive”; under `Cc1ccc(CCC(=O)Nc2ncc(Cc3cc(Cl)ccc3Cl)s2)o1`, “inactive”; under `O=C(Cc1ccc(Br)cc1)N1CCN(c2ccccn2)CC1`, “inactive”.
Under `Cc1cc(C)c(S(=O)(=O)NCC2CCC(C(=O)NCc3ccc4c(c3)OCO4)CC2)c(C)c1` (stereo not drawn) stands “inactive”; under `O=C(C1CCN(Cc2ccc(Cl)cc2)CC1)N1CCN(Cc2ccc3c(c2)OCO3)CC1`, “inactive”; under `CN1CCN(Cc2c(C(=O)N3CCc4ccccc4C3)nc3ccc(Cl)cn23)CC1`, “inactive”.
Under `CC(C)NC(=S)Nc1cccc2cnccc12` stands -4.98 (active); under `COc1ccc(NC(=O)c2ccco2)cc1NC(=O)c1ccc(C#N)cc1F`, “inactive”.
Regarding `Cc1ccc2nc(-c3ccc(NC(=O)CN(C)S(=O)(=O)c4ccccc4)cc3)sc2c1`, the B-score was -4.7 (active).
In the case of `N#CC1=C(N)Oc2c(ccc3cccnc23)C1c1ccncc1` (stereo not drawn), the B-score entry is “inactive”.
Under `CC1CCC(N2CC(=O)N(Cc3ccc4c(c3)OCO4)C(c3ccc(F)cc3)C2=O)CC1` (stereo not drawn) stands “inactive”; under `CCc1nnc(NC(=O)CCC(=O)N2CCN(c3cc(C)ccc3C)CC2)s1`, “inactive”; under `O=C(Nc1nnc(-c2ccccc2F)s1)c1ccccc1F`, “inactive”.
Under `Cc1ccc(S(=O)(=O)NCCSc2ccccc2)cc1[N+](=O)[O-]` stands “inactive”; under `O=C(NC(C(=O)NCCN1CCOCC1)C12CC3CC(CC(C3)C1)C2)C1CCCCC1` (stereo not drawn), “inactive”; under `CC(=O)Nc1ccc(NC(=O)COc2ccc(S(=O)(=O)NC(C)c3ccccc3)cc2)cc1` (stereo not drawn), “inactive”.
Under `O=C(NC1CC1)C1=C[C@H](c2coc3ccccc3c2=O)C[C@H](OCCCCO)O1` stands “inactive”.
With `CCOCCCNC(=O)C1(O)c2cc(Br)ccc2NC(=O)N1c1ccc(C)c(C)c1` (stereo not drawn), the B-score result is “inactive”.
For the compound `CCS(=O)(=O)c1ccc2oc(SCC(=O)N3c4ccccc4CC3C)nc2c1` (stereo not drawn), the B-score result was “inactive”.
Consider `Cc1ccc(S(=O)(=O)n2nc(OC(=O)C(C)(C)C)cc2N)cc1`, for which the B-score was -8.79 (active).
The result for `CC1CCC2CCCCC2N1C(=O)c1cc([N+](=O)[O-])cc([N+](=O)[O-])c1` (stereo not drawn) reads “inactive”; that for `Cc1cccc(N(CC(=O)Nc2ccc(-c3nc4ccc(C)cc4s3)cc2)S(C)(=O)=O)c1`, “inactive”.
Under `Cc1cc(NC(=O)/C=C/C(=O)N(c2ccccc2C)C(C(=O)NC2CCCC2)c2ccc(F)cc2)no1` (stereo not drawn) stands “inactive”; under `Cc1ccc(S(=O)(=O)N2CCN(S(=O)(=O)N3CCOCC3)CC2)cc1`, “inactive”.
Regarding `COc1ccccc1Oc1nc(-c2cccnc2)nc2ccccc12`, the B-score is -5.1 (active).
Take `O=C(O)c1ccc(Cn2c(=S)[nH]c3cc(Cl)ccc3c2=O)cc1`: the B-score entry is “inactive”.
Under `CC(=O)N(C)c1ccc(NC(=O)C(F)(F)F)cc1` stands -7.18 (active); under `CCOC(=O)C1CN(S(=O)(=O)c2ccc(OC)cc2)c2cc(Cl)ccc2O1` (stereo not drawn), “inactive”.
On to `O=C1CCc2cc(S(=O)(=O)Nc3ccc(C(F)(F)F)cc3)cc3c2N1CC3`, for which the B-score entry was “inactive”.
Under `COc1ccccc1OCc1nnc(SCC(N)=O)n1-c1ccccc1` stands “inactive”; under `C/C(CC(=O)NC(C)(C)C)=N\NC(=O)c1ccco1`, “inactive”; under `COC(=O)c1sc(-c2ccc(C(C)(C)C)cc2)cc1NC(=O)/C=C/C(=O)O`, -9.91 (active).
Under `COCC1CCN(C(=O)CCc2nnc(C3(c4ccc(Cl)cc4)CCC3)o2)C1` (stereo not drawn) stands “inactive”; under `O=C(CSc1nncn1-c1cccnc1)N1CCOCC1`, -5.04 (active).
The result for `CN(C)c1cccc(C(=O)N2CCC(n3nccc3NC(=O)C3CCOC3)CC2)c1` (stereo not drawn) reads “inactive”.
Regarding `Cc1ccc(NC(=O)/C(=C/c2ccc([N+](=O)[O-])cc2)NC(=O)c2ccccc2)cc1`, the B-score entry is “inactive”.
The result for `O=c1[nH]n2c(=O)c3c([nH]c2c1N=Nc1ccccc1)CCC3` reads “inactive”; that for `O=C(c1ccccc1)C(Cn1cncn1)C(Sc1ccccc1)c1ccccc1` (stereo not drawn), -5.84 (active); that for `CCC(=O)NC(NCC1CCCO1)C(Cl)(Cl)Cl` (stereo not drawn), “inactive”.
The result for `O=C(CCn1ccc([N+](=O)[O-])n1)Nc1nccs1` reads -5.19 (active); that for `O=C(COc1nsnc1N1CCOCC1)Nc1ccccc1Cl`, “inactive”.
On to `CCN(Cc1ccccc1)S(=O)(=O)c1cc(C(=O)O)ccc1OC`, for which the B-score entry is “inactive”.
Under `COc1ccc(C)cc1NC(=S)N1CCOCC1` stands “inactive”; under `Cc1ccc(CN(CC(=O)NCC2CCCO2)S(=O)(=O)c2ccc(C)cc2)cc1` (stereo not drawn), “inactive”; under `O=[N+]([O-])c1cc(Cl)cc(/C=N/NC(=S)Nc2cc(S(=O)(=O)N3CCOCC3)ccc2Cl)c1O`, -7.04 (active).
The result for `COc1ccc(C(=O)CSc2nccc(=O)[nH]2)cc1` reads “inactive”.
As for `COc1ccc(-n2c(SCC(=O)NCc3cccs3)nnc2-c2ccoc2C)cc1`, the B-score result was “inactive”.
Under `CC(C)OCCCNC(=O)c1cc(Sc2ccc(F)cc2)nc2ccccc12` stands “inactive”; under `CC(C)=C1C2CCC1C1C(=O)N(NC(=O)c3ccco3)C(=O)C21` (stereo not drawn), “inactive”; under `CC(=O)N1CCC(C(=O)OCc2ccc(Cl)cc2)(c2ccccc2)CC1`, “inactive”.
`O=C(COC(=O)/C=C/c1ccc(OC(F)F)cc1)NC1CCCCC1`: the B-score entry was “inactive”.
`COc1ccccc1N(CC(=O)NC1CCCC1)C(=O)C1(C)CC(=O)N=C2C=CC(C)=CN21` (stereo not drawn): the B-score result was “inactive”.
The result for `C=CCSc1nc(Cc2ccc(Cl)cc2)nc2ccccc12` reads -5.91 (active); that for `O=C(CSc1ncccn1)NCCc1ccccc1`, “inactive”; that for `O=c1c2cc(Br)ccc2nc(-c2cccc(Cl)c2)n1O`, “inactive”.
As to `O=C(NN1C(=O)C2CCCCC2C1=O)c1ccco1` (stereo not drawn), the B-score result was “inactive”.
Take `O=S(=O)(NC1CCCC1)c1ccc(-n2cnnn2)cc1`: the B-score result was “inactive”.
Under `CSc1nnc(NC(=O)c2nc(S(=O)(=O)Cc3ccc(C)cc3)ncc2Cl)s1` stands “inactive”; under `CC(=O)c1c(C)[nH]c(=S)c(C#N)c1-c1ccc(F)cc1`, “inactive”; under `COCCCNCC(=O)Nc1sc(C)c(C)c1C(=O)OC`, “inactive”.
With `COC(=O)C(C(=O)Nc1cccc(C)n1)C1CCCCCC1` (stereo not drawn), the B-score entry was “inactive”.
The result for `CCOCCOCCC(C(=O)O)P(=O)(c1ccccc1)c1ccccc1` (stereo not drawn) reads “inactive”; that for `CCOC(=O)[C@H]1CCC[C@@H](NS(=O)(=O)c2ccc(NC(C)=O)cc2)C1`, “inactive”; that for `CO/N=C(/CS(=O)(=O)c1ccc(Br)cc1)c1ccc(OC)cc1`, “inactive”.
The result for `CCOc1ccccc1C1CC(c2ccccc2)Nc2nc(N)nn21` (stereo not drawn) reads “inactive”; that for `O=C(C1CCN(S(=O)(=O)c2cnc[nH]2)CC1)N1CCN(Cc2ccc3c(c2)OCO3)CC1`, -6 (active); that for `Cc1ccc(C(=O)N/C(=C\c2ccco2)C(=O)NC2CCS(=O)(=O)C2)cc1` (stereo not drawn), “inactive”.
In the case of `Cc1ccc(S(=O)(=O)N2CCN(C(=O)N3CCOCC3)CC2)c(C)c1`, the B-score entry was “inactive”.
Under `CC(=O)N(C1=C(Cl)C(=O)c2ccccc2C1=O)c1ccc(C(=O)O)cc1` stands -18.7 (active).
The result for `CCCC(=O)Nc1ccc2c(c1)nc(CCNC(=O)c1ccco1)n2C` reads “inactive”; that for `CCOC(=O)C1=C(c2ccc(OC)cc2)C(=O)c2ccccc2C1=O`, “inactive”.
The result for `CCOC(=O)c1c(NC(=O)CNC2CCCc3ccccc32)sc(C(N)=O)c1C` (stereo not drawn) reads -4.67 (active).
For `COc1ccccc1CNC(=O)C1CCN(S(=O)(=O)c2ccc3c(c2)OCCO3)CC1`, the B-score result was “inactive”.
The result for `CCOC(=O)c1ccc(NC(=O)c2cccnc2)cc1` reads “inactive”; that for `Cc1ccc(C(=O)COC(=O)CCN2C(=O)C3C4CCC(C4)C3C2=O)cc1C` (stereo not drawn), “inactive”.
Under `COC1=C(N2CCOCC2)C(=O)c2ccccc2C1=O` stands “inactive”; under `C1=C(N2CCOCC2)/C(=C/c2nc3ccccc3[nH]2)CC1`, -5.3 (active); under `COc1ccc(/C(O)=C2/C(=O)C(=O)N(CC3CCCO3)C2c2ccc(OC)c(OC)c2)cc1` (stereo not drawn), “inactive”.
Under `COc1cc2c(C(=O)N3CCN(C)CC3)c(CSc3ccccc3)n(C)c2cc1Br` stands “inactive”; under `O=S(=O)(c1ccc(F)cc1)N1CCN(C(=S)NC2CCCC2)CC1`, “inactive”; under `CNc1nc2c(C)cccn2c(=O)c1C=Nc1ccc(OC)cc1`, “inactive”.
As for `CC(=O)c1cc(-c2ccccc2)n(CC(=O)NC2CCCCC2)c1C`, the B-score result is “inactive”.
The result for `O=C(c1cc(-c2ccccc2O)on1)N1CCCC1` reads “inactive”; that for `ON=C1/C(=N\O)CC2(C/C1=N/O)OCCO2`, “inactive”.
Regarding `Cc1cccc(NC(=O)N(Cc2cc3cc(C)cc(C)c3[nH]c2=O)CC2COCCO2)c1` (stereo not drawn), the B-score entry was “inactive”.
The result for `COc1ccc(C)cc1NC(=O)CN(C)S(=O)(=O)c1ccc2c(c1)n(C)c(=O)c(=O)n2C` reads “inactive”; that for `Cc1ccccc1OCCC(=O)OCC(=O)NC(C)c1ccccc1` (stereo not drawn), “inactive”; that for `O=C1CSC2=NCN(c3ccccc3)CN12`, “inactive”.
Under `CCOC1CCCCC1NS(=O)(=O)c1ccc(Cl)cc1` (stereo not drawn) stands -6.36 (active); under `O=C(COC(=O)c1ncc(Cl)c(Cl)c1Cl)NNC(=O)c1ccccc1`, -4.63 (active).
Under `COc1cc(CN(C)Cc2nc3cc(C(F)(F)F)ccc3c(=O)[nH]2)ccc1OC(F)F` stands “inactive”.
On to `COCCCN(C(=O)Cn1ncc2c(=O)oc3ccc(C)cc3c21)C(C)c1ccncc1` (stereo not drawn), for which the B-score is -9.22 (active).
The result for `Cc1nnc(SCC(=O)N2CCOCC2)[nH]c1=O` reads “inactive”; that for `O=C(CN1CCCC1)N1CCN(c2ccccc2)CC1`, “inactive”.
Under `CCc1cc2c(NC(Cc3ccccc3)C(=O)O)ncnc2s1` (stereo not drawn) stands “inactive”; under `Cc1ccc(OCc2nc3ccccc3n2C)cc1`, “inactive”; under `CC(=O)Nc1ccc(OC(=O)COc2ccc(Br)cc2)cc1`, -4.53 (active).
